# Test results from PubChem BioAssay AID1851 (National Center for Advancing Translational Sciences (NCATS), 2009).
# “And” between values parts separate entries of the source, which are not always exact repeats. Identical values can stand only once. About 5,700 (36%) of roughly 16,000 compounds were called active. Roughly 24% stayed inconclusive and do not appear here. The list shows a part of the results. The source holds several records for some structures; these can differ, active in one and inactive in another. Unmarked numbers belong to inactive results. Calls come from the whole dose curve; as a rule, active = well fitted curve in the direction sought with a large enough effect; inconclusive = small, poorly fitted or top-dose-only effect, or effect the other way; inactive = no such curve, though single readings can be large or run the other way.
# Target: Cytochrome P450 1A2 (Homo sapiens) (UniProt P05177)
# Sequence (P05177 whole entry, looked up): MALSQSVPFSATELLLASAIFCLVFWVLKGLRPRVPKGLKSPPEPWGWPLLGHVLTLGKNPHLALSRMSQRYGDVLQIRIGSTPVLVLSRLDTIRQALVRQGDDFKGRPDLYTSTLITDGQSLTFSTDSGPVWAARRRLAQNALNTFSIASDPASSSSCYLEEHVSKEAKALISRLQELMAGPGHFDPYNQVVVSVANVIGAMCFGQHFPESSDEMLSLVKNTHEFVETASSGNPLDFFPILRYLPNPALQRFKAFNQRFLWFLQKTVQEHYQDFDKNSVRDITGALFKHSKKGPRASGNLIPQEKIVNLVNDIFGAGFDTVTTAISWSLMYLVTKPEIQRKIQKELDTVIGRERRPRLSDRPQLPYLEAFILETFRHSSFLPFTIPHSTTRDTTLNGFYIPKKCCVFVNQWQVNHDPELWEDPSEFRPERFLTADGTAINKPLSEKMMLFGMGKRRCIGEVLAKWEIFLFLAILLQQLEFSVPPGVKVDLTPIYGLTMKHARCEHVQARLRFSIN
# Test: Cytochrome panel assay with activity outcomes
# Details: recombinant CYP, pro-luciferin dealkylation, luminescence, p450-cyp1a2; series mostly up to 57.1 µM; activity, negative = inhibition: at the top concentration
# % is set by controls: 0 for no effect and ±100 for the full control effect.
SMILES,AC50,"activity, negative = inhibition"
O=[N+]([O-])c1cccc(-c2nc(-c3cccs3)c(-c3cccs3)[nH]2)c1,1 µM (active),
CC1=N[C@@](C)(COC(=O)[C@]2(C)N[C@](C)(CO)CO2)COC1=O,,6.88% [at 2.29 µM]
COc1ccc(Oc2nc3ccccc3nc2C(F)(F)F)cc1,1.12 µM (active),
COCCn1c(=O)c(-c2ccc(OC)cc2)nc2cnc(OC)nc21,3.16 µM (active),
CN(C(=O)CC(NC(=O)c1ccccc1)(c1ccccc1)c1ccccc1)c1ccccc1,,-7.59%
CSc1ccc(S(=O)(=O)Nc2ccc3c4c(cccc24)CC3)cc1,25.1 µM (active),
CCC(=O)NC(Nc1sc2c(c1C(=O)OC)CCCC2)(C(F)(F)F)C(F)(F)F,,-5.11%
c1nc(NC2CC2)c2cc(-c3ccoc3)ccc2n1,0.794 µM (active),
Cc1ccc(NS(=O)(=O)c2cc(C(=O)NCc3ccccn3)ccc2Cl)cc1,5.01 µM (active),
Nc1ncnc2c1ncn2[C@@H]1CCCO1,,-6.04%
O=C(CCC(=O)c1cccs1)OCC(=O)N1CCN(C(=O)c2ccco2)CC1,,-25.3%
CC(C)c1cccc2cc3c(nc12)-c1cccc(=O)n1C3,0.501 µM (active),
COc1ccc(COC(=O)N/N=C2/C[C@@H](O)[C@@H](O)[C@@H]3[C@@H]4C(=O)N([C@@H](C)c5ccccc5)C(=O)[C@H]4CC[C@@H]23)cc1,,-1.59% [at 11.4 µM]
COc1ncc2nc(-c3cc(F)cc(F)c3)c(=O)n(C3CC3)c2n1,1.58 µM (active),
Cn1cccc1C(=O)N1CCC[C@@]2(CCN(c3ccccc3)C2)C1,12.6 µM (active),
COc1ccc(NC(=O)COc2ccc(CNCCCN3CCOCC3)cc2OC)cc1,,-19.7%
FC(F)(F)c1nc(N2CCCC2)ncc1-c1nnnn1-c1ccccc1,,-21.7%
CS(=O)(=O)N(Cc1cc2ccccc2[nH]c1=O)C1CCCCC1,,-15%
Cc1cc(N)ccc1NC(=O)c1ccccc1,3.16 µM (active),
CC(C)CN1CCCC2(CCN(C(=O)c3csnn3)CC2)C1,,-9.16%
Cc1nc2cnc(Nc3ccccc3)nc2n(C2CC2)c1=O,1 µM (active),
O=C(c1ccc(Oc2ccc(C(F)(F)F)cn2)cc1)N1CCN(c2ccccc2)CC1,,-23.5%
Cc1nnc(SCc2nc(N)nc(Nc3ccccc3)n2)s1,4.47 µM (active),
CCCCNC(=S)NNC(=O)c1sccc1C,14.1 µM (active),
CC1(C)OC(C(N)=O)C(C(N)=O)O1 (centres undefined),,-21.8%

SMILES,AC50,"activity, negative = inhibition"
CC12CS(=O)(=O)CC1SC(=S)N2c1ccccn1 (centres undefined),,-6.29%
COc1ccc(NC(C)=O)cc1NC(=O)CN1CCN(CC(=O)Nc2ccccc2Cl)CC1,,-22.7%
C[C@@H]1CC[C@@H]2C(=O)N3[C@@H](CC[C@@H](C)[C@@H]3c3ccc(-c4ccco4)cc3)C(=O)N2[C@H]1c1ccc(-c2ccco2)cc1,,-4.34% [at 11.4 µM]
Nc1c2c(=O)oc(-c3ccccc3)cc2nn1-c1ccccc1,2.24 µM (active),
C=C(C)[C@@H]1CC=C(C(=O)O)CC1,,-6.61%
CC1(C)CC(O)CC(C)(C)N1CC(O)COCCOc1ccc(Br)cc1 (centres undefined),,3.05%
Nc1nc(-c2cccs2)cs1,7.08 µM (active),-30.1% [at 2.29 µM]
CCCCn1cnc2c(cnn2-c2ccc(F)cc2)c1=O,3.16 µM (active),
N#CC(=C(/N)Sc1ccccc1N)/C(C#N)=C(/N)Sc1ccccc1N,12.6 µM (active),
CCCCOc1cc(C(=O)NCCN(CC)CC)c2ccccc2n1,5.01 µM (active),
Cc1cc(-c2c(C)[nH]n(-c3ccccc3)c2=O)n(-c2ccccc2)n1,inactive,
Cc1nn(CC(=O)NCc2ccccc2)c(C)c1[N+](=O)[O-],,-4.08%
CN1C(=O)/C(=N\OC(=O)c2cccc3ccccc23)c2ccccc21,7.08 µM (active),
CN1CCN(c2ncc3nc(-c4cccc(C#N)c4)c(=O)n(Cc4ccc(F)cc4)c3n2)CC1,,-15.5%
O=C(CSc1nc2ccccc2[nH]1)Nc1c(F)cccc1F,8.91 µM (active),
Cc1ccc(C(CC(N)=O)c2ccco2)cc1 (centres undefined),,-5.6%
NC([N-]/N=C/c1ccccn1)=[S]=[Fe].O=S(=O)(O)O,,15.8% [at 2.29 µM]
Cc1c(NC(=O)C(Sc2ccccc2)c2ccccc2)cccc1[N+](=O)[O-] (centres undefined),,-9.98%
CNc1csc(C)c(C)c1=O,10 µM (active),
Cc1cc(C)cc(-n2c(O)c(C=NC3CCS(=O)(=O)C3)c3ccccc3c2=O)c1 (centres undefined),,1.41%
CC(=O)Nc1ccc(S(=O)(=O)NCC2CCC(C(=O)N3CCN(c4ccccn4)CC3)CC2)cc1 (centres undefined),,-14.1%
Cc1cc2c(nc1C)CCCCN2C[C@H](O)CN1CCCc2nc(-c3ccc(Br)cc3)ccc21,,-8.63% [at 11.4 µM]
Cc1c2cccc(Sc3ccccc3)c2c2c3c(cccc13)[S+](c1ccccc1)C2 (centres undefined),,-17.3% [at 2.29 µM]
CC(=O)OC[C@H]1O[C@@H](O/N=C(\C)CCN2CCCc3nc(C)c(C)cc32)[C@H](OC(C)=O)[C@@H](OC(C)=O)[C@H]1OC(C)=O,,0.931% [at 11.4 µM]
Cc1noc(C)c1C(=O)N1CCC2(CCCN(Cc3nccs3)C2)CC1,,-9.73%

SMILES,AC50,"activity, negative = inhibition"
C[C@@H](c1ccccc1)N1C(=O)[C@H]2[C@H]3[C@H](O)[C@H](O)C/C(=N/OCc4ccccc4)[C@@H]3CC[C@@H]2C1=O,,-7.71% [at 11.4 µM]
N[C@@H](CSC(=O)c1ccccc1)C(=O)O,,-14.7% [at 11.4 µM]
O=c1onc2cnc3ccccc3n12,2.51 µM (active),
COc1ccccc1C(=O)NN1C(=O)C2C3C=CC(O3)C2C1=O (centres undefined),,-20.6%
CN(C(=S)NC(=O)c1ccccc1Br)C1CCCCC1,14.1 µM (active),
Clc1ccccc1CNCC1CCC(CNCc2ccccc2Cl)CC1 (centres undefined),,-6.82%
O=C(Nc1cccc(F)c1)N1CC2(CCN(C(=O)c3cnccn3)CC2)C1,,-8.35%
Cc1ccc2c(c1)N(CC(=O)NCc1cccs1)C(=O)C(C)O2 (centres undefined),5.01 µM (active),
CCCn1c(=O)c2[nH]c(-c3ccccc3)nc2n(CCC)c1=O,0.0794 µM (active),
O=S(=O)(/N=C(/Nc1ccccn1)c1ccccc1)c1ccc(Cl)cc1,14.1 µM (active),
Cc1ccc(NC(=S)c2nc3ccccc3s2)cc1,0.562 µM (active),
COCc1cc(=O)[nH]c2cc(NC(=O)C(F)(F)F)c(C)cc12,11.2 µM (active),
COc1ccc2c3c([nH]c2c1)[C@H]1C[C@@H]2[C@@H](C[C@@H](O)[C@H](OC)[C@H]2C(=O)O)CN1CC3,,-1.02% [at 11.4 µM]
N#Cc1c(-n2ccnc2)cccc1-n1ccnc1,2.51 µM (active),
O=C(NN=C1C2CC3CC(C2)CC1C3)c1ccncc1,,-17.6%
C=CCn1c(SCC(=O)NC2CCCCC2)nnc1C1CCCCC1,,1.5%
COc1cccc(C(=O)NCCN2CCOCC2)c1,,-9.55%
Cc1cccc(CN2CCN(CC(=O)O)C2=O)c1,,9.94%
CN(C)c1ncc2nc(-c3ccc(F)cc3)c(=O)n(C3CC3)c2n1,1.58 µM (active),
CC(=O)Nc1sc2c(c1C(N)=O)CCCC2,3.16 µM (active),
CS(=O)(=O)N1CCC2(CCN(Cc3nccs3)CC2)CC1,,-6.39%
CCOC(=O)Cc1cc(=O)n2[nH]c(C)c(-c3ccccc3)c2n1,12.6 µM (active),
O=C(NCC1CCCO1)c1cc(-c2ccc(Cl)cc2Cl)on1 (centres undefined),2.51 µM (active),
CCN(CC)S(=O)(=O)N1CCC(C(=O)NCc2ccc(C)cc2)CC1,,-10.3%
Cc1ccc(/C=N\Nc2nc3ccc(Cl)cc3[nH]2)o1,2 µM (active),

SMILES,AC50,"activity, negative = inhibition"
CCOC(=O)c1c(NC(=O)CCCN2CCOCC2)sc2c1CC(C)(C)OC2,14.1 µM (active),
COc1ccc(C(=O)/C=C(/C)N(C)C)cc1,3.55 µM (active),
Cc1cnc(CNc2ccnc(-c3ccoc3)n2)cn1,12.6 µM (active),
CCS(=O)(=O)N1CCC(C(=O)NCc2cccnc2)CC1,,-1.47%
CCN(CC)c1ccc(NC(=O)c2cnn(CC)c2)cc1,,-3.68%
Cc1ccc(S(=O)(=O)Oc2ccc(/C=C(/NC(=O)c3ccccc3)C(=O)Nc3ccccc3)cc2)cc1,,2.92%
COc1ccc(Oc2ncc3nc(-c4cccs4)c(=O)n(Cc4cccc(OC)c4)c3n2)cc1,,-16.1%
COCCn1c(=O)c(C)nc2cnc(Oc3ccc(OC)cc3)nc21,15.8 µM (active),
CCc1ccc(-c2csc(NC(=O)C3CCCO3)c2C(=O)OC(C)C)cc1 (centres undefined),7.08 µM (active),
CCC1Oc2ccccc2N(CC(=O)NCCCN2CCCCC2C)C1=O (centres undefined),,-4.11%
COc1ccc2nc3oc(C(=O)NCc4cccs4)cc3cc2c1,2 µM (active),
COc1ccc(N=C2S/C(=C\c3ccc(C)s3)C(=O)N2CC(C)C)cc1,,-5.67%
Nc1ncnc2c1ncn2[C@H]1O[C@@H](CO)[C@@H](O)[C@H]1N,,-8.67% [at 11.4 µM]
CN1CCN(c2ncc3nc(-c4ccccc4)c(=O)n(Cc4ccc(F)cc4)c3n2)CC1,,-20%
COc1cnc(-c2ccccn2)nc1Oc1ccc(Cl)c2ccccc12,5.62 µM (active),
Fc1ccc(-c2ccnc3nc(N4CCOCC4)nn23)cc1,10 µM (active),
CCCCCCCCC(=O)NCc1cc(OC)c(O)cc1I,12.6 µM (active),
COC(=O)[C@@]1(Cc2ccccc2)[C@H]2c3cc(C(=O)N(C)C)n(Cc4ccsc4Br)c3C[C@H]2CN1C(=O)c1ccccc1,,-17.5%
NC(=O)CSc1nc2sc(-c3ccccc3)cc2c(=O)n1N,5.01 µM (active),
CCN(CC)CCC[C@H](C)Nc1c2ccc(Cl)cc2nc2ccc(OC)cc12,2 µM (active) and 1 µM (active),
Cc1cc(C)n(-c2ccc(F)cc2)c(=O)c1C(=O)O,,3.85%
O=C1/C(=C\c2ccccn2)SC(=S)N1Nc1ncc(C(F)(F)F)cc1Cl,8.91 µM (active),
CN(C)S(=O)(=O)Oc1ccc(Cl)cc1C(=O)Nc1cccc(C(F)(F)F)c1,7.08 µM (active),
